Test results reported in PubChem BioAssay AID720650 (Broad Institute, 2013).
Active and inactive are the calls of the source. The rule behind the calls is not given here.

assay: Biochemical counterscreen for C difficile toxins, absence of UDPG, inhibitor dose response (AID 720650); conditions: series mostly up to 19.5 µM

| SMILES | AC50 |
| --- | --- |
| CCC(CO)[n+]1c(C)cc(/C=C2\Sc3ccccc3N2Cc2ccccc2)cc1C (configuration not stated) | 3.4 µM (active) |
| O=C(C[C@@H]1CC[C@H]2[C@@H](COC[C@H](O)CN2C(=O)c2ccccn2)O1)NC1CCC1 | inactive |
| Fc1ccc(/C=C\c2nccc3c2[nH]c2ccccc23)cc1 | inactive |
| COCCNc1oc(/C=C/c2ccccc2)nc1C#N | inactive |
| CN(C)c1ccc(C(=S)N2CCN(C(=S)Nc3ccc(Cl)cc3)CC2)cc1 | inactive |
| CN1c2ccc(-c3ccccc3)cc2[C@H]2[C@H](CCN2C(=O)CN2CCOCC2)[C@H]1CO | 7.83 µM (active) |
| COc1cc(/C=N/n2c(-c3ccccc3)n[nH]c2=S)ccc1O | inactive |
| O=C(COc1ccc(/C=N/NC(=O)c2ccc(O)cc2)cc1)Nc1cccc([N+](=O)[O-])c1 | inactive |
| CC(C)OC(=O)c1cccc(C(=O)O)n1 | inactive |
| O=C(O)c1ccc(/C=N/NC(=S)NCCN2CCOCC2)cc1 | inactive |
| COc1cc(/C=C/C(=O)OCC(=O)c2ccc[nH]2)ccc1O | inactive |
| COc1ccc(NC(=O)Cn2cnc3sc(C)c(S(=O)(=O)N4CCOCC4)c3c2=O)c(OC)c1 | inactive |
| COc1cc2[nH]c(=S)nc(NCCC(C)C)c2cc1OC | inactive |
| CN(C)CCNC(=O)c1cc2c(s1)-c1ccc(Cl)cc1SC2 | > 39 µM (inactive) |
| Cc1ccc(NS(=O)(=O)c2ccc(C)c(NC(=S)NCCN3CCOCC3)c2)c(C)c1 | inactive |
| COc1cc(/C=C2\SC(=S)N(NC(=O)c3cccc(O)c3)C2=O)ccc1O | inactive |
| Cc1ccn2c(Cc3ccccc3)c(-c3ccc(F)cc3)nc2c1 | inactive |
